Measured values: publication PMC7862700, “An all-to-all approach to the identification of sequence-specific readers for epigenetic DNA modifications on cytosine”

Key:
Experiment in all cases: DAPPL (digital affinity profiling via proximity ligation, sequencing); 10 mM Tris-HCl pH 7.5, 50 mM NaCl, 1 mM DTT, 4% glycerol, room temperature, 30 min; GST-TFs on glutathione beads, 16-mer random dsDNA library, 0.1% formaldehyde crosslink after washing; high values mean tight binding
FLI1 = biological target: T1, FLI1 (Homo sapiens, UniProt Q01543 1-452); conditions: protein: recombinant; tags: N-terminal GST; dsDNA, one strand shown
T1 sequence: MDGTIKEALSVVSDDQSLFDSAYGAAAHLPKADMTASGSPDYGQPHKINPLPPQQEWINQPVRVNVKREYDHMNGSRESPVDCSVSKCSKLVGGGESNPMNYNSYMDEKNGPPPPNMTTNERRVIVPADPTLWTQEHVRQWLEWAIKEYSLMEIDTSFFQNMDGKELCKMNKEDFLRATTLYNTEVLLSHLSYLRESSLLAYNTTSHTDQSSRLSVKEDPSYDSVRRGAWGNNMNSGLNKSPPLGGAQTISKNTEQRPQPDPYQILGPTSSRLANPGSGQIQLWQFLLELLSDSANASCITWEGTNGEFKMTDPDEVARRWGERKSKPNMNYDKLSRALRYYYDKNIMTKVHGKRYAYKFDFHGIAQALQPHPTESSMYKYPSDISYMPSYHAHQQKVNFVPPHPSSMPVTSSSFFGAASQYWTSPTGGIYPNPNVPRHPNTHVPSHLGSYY
Procedure, shortened: (§1)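 Pools were built from human transcription factors expressed in yeast as GST fusions, captured on glutathione beads and DNA-barcoded, along with a tag-only sample. Incubation with 200 nmole of a 16-mer random double-stranded DNA library lasted 30 min at room temperature in Tris/NaCl/DTT/glycerol buffer, and was followed by washing, 0.1% formaldehyde crosslinking, proximity ligation, PCR amplification and Illumina NextSeq500 sequencing. Binding signal is the quotient of each hexamer's read frequency for a factor and its frequency for the tag-only sample.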

ELK1 = biological target: T2, ELK1 (Homo sapiens, UniProt P19419 1-428); conditions: protein: recombinant; tags: N-terminal GST; dsDNA, one strand shown
T2 sequence: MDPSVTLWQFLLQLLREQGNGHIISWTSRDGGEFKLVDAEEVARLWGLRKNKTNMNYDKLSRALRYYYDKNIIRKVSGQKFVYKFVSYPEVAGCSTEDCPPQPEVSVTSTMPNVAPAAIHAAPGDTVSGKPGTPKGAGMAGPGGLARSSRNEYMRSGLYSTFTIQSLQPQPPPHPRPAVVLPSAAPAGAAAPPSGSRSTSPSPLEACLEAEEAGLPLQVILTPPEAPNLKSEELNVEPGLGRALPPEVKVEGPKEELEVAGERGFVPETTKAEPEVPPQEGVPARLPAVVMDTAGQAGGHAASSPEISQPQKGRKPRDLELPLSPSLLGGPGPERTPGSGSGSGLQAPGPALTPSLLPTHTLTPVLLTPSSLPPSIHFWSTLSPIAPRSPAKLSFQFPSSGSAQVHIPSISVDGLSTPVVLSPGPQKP
Procedure, shortened: as §1

GABPA = biological target: T3, GABPA (Homo sapiens, UniProt Q06546 1-454); conditions: protein: recombinant; tags: N-terminal GST; dsDNA, one strand shown
T3 sequence: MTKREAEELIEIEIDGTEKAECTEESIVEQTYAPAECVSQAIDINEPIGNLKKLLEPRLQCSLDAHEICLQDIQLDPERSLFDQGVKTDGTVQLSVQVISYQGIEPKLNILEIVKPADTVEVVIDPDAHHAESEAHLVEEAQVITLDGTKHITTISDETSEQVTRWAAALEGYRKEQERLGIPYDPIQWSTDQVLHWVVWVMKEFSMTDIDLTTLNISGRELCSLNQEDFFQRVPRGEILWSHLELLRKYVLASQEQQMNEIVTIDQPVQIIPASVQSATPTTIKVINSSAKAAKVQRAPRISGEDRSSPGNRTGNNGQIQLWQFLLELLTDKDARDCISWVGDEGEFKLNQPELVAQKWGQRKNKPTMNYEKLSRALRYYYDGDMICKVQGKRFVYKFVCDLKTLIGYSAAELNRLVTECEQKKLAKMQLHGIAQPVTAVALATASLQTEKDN
Procedure, shortened: as §1

ERG = biological target: T4, ERG (Homo sapiens, UniProt P11308 1-479); conditions: protein: recombinant; tags: N-terminal GST; dsDNA, one strand shown
T4 sequence: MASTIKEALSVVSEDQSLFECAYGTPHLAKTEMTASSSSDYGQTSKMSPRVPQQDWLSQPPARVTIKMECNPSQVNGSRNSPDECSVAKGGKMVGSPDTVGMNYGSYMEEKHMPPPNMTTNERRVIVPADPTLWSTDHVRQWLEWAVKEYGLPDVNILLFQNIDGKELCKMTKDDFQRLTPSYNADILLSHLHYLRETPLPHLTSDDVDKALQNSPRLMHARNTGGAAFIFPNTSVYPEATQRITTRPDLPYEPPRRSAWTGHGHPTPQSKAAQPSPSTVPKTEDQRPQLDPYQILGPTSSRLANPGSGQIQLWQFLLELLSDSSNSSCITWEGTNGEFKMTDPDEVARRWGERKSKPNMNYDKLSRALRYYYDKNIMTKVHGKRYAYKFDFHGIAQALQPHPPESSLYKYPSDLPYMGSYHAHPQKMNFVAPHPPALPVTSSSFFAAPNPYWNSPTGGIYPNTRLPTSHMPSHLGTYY
Procedure, shortened: as §1

ELF1 = ELF1 (Homo sapiens, UniProt P32519 1-619); conditions: protein: recombinant; tags: N-terminal GST; dsDNA, one strand shown
Procedure, shortened: as §1

EHF = biological target: T5, EHF (Homo sapiens, UniProt Q9NZC4 1-300); conditions: protein: recombinant; tags: N-terminal GST; dsDNA, one strand shown
T5 sequence: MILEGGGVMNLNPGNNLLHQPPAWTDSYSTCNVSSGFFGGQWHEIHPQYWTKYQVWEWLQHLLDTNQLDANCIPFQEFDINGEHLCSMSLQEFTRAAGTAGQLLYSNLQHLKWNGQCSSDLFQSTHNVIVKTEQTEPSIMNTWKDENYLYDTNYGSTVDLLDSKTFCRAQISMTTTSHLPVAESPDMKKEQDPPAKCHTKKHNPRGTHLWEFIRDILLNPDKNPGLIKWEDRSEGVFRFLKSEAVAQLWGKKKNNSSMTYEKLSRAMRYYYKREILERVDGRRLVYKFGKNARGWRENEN
Procedure, shortened: as §1

SPI1 = SPI1 (Homo sapiens, UniProt P17947 1-270); conditions: protein: recombinant; tags: N-terminal GST; dsDNA, one strand shown
Procedure, shortened: as §1

SPIB = SPIB (Homo sapiens, UniProt Q01892 1-262); conditions: protein: recombinant; tags: N-terminal GST; dsDNA, one strand shown
Procedure, shortened: as §1

ELK3 = biological target: T6, ELK3 (Homo sapiens, UniProt P41970 1-407); conditions: protein: recombinant; tags: N-terminal GST; dsDNA, one strand shown
T6 sequence: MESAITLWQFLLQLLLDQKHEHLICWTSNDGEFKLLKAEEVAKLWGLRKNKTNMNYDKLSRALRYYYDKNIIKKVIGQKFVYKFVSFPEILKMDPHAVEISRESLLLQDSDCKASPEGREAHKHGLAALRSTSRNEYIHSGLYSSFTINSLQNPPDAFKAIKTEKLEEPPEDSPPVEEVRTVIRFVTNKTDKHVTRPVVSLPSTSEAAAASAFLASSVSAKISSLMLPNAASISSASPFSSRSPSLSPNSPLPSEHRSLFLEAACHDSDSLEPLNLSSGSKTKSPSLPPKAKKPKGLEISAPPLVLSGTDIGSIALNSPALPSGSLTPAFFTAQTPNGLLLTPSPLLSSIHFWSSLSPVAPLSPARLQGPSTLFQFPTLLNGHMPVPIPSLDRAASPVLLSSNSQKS
Procedure, shortened: as §1

FEV = biological target: T7, FEV (Homo sapiens, UniProt Q99581 1-238); conditions: protein: recombinant; tags: N-terminal GST; dsDNA, one strand shown
T7 sequence: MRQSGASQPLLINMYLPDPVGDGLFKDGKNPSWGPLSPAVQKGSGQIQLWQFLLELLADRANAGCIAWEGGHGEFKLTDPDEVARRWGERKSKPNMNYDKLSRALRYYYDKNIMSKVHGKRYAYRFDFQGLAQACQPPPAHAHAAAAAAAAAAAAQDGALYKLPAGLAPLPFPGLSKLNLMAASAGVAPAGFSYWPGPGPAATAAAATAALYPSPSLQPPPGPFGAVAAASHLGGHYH
Procedure, shortened: as §1

ETV5 = ETV5 (Homo sapiens, UniProt P41161 1-510); conditions: protein: recombinant; tags: N-terminal GST; dsDNA, one strand shown
Procedure, shortened: as §1

HSF1 = HSF1 (Homo sapiens, UniProt Q00613 1-529); conditions: protein: recombinant; tags: N-terminal GST; chain copies: 3; dsDNA, one strand shown
Procedure, shortened: as §1

SPIC = biological target: T8, SPIC (Homo sapiens, UniProt Q8N5J4 1-248); conditions: protein: recombinant; tags: N-terminal GST; dsDNA, one strand shown
T8 sequence: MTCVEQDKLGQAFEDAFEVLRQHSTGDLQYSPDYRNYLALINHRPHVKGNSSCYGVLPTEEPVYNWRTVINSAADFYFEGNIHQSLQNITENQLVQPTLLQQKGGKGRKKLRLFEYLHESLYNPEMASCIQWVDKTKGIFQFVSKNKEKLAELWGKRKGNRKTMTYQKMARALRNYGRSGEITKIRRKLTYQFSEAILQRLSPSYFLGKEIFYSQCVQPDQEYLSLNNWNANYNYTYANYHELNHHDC
Procedure, shortened: as §1

ELF4 = ELF4 (Homo sapiens, UniProt Q99607 1-663); conditions: protein: recombinant; tags: N-terminal GST; dsDNA, one strand shown
Procedure, shortened: as §1

ELK4 = biological target: T9, ELK4 (Homo sapiens, UniProt P28324-2 1-405); conditions: protein: recombinant; tags: N-terminal GST; dsDNA, one strand shown
T9 sequence: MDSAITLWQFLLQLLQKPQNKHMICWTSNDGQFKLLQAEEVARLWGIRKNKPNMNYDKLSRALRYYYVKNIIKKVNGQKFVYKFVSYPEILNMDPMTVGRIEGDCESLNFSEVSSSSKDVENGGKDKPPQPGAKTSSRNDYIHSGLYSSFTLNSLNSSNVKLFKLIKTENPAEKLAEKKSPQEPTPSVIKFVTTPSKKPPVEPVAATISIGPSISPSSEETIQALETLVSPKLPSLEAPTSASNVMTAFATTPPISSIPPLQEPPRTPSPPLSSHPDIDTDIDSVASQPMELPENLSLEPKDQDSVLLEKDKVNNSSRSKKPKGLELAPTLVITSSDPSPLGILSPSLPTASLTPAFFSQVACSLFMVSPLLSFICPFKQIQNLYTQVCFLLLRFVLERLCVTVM
Procedure, shortened: as §1

ETV2 = biological target: T10, ETV2 (Homo sapiens, UniProt O00321 1-342); conditions: protein: recombinant; tags: N-terminal GST; dsDNA, one strand shown
T10 sequence: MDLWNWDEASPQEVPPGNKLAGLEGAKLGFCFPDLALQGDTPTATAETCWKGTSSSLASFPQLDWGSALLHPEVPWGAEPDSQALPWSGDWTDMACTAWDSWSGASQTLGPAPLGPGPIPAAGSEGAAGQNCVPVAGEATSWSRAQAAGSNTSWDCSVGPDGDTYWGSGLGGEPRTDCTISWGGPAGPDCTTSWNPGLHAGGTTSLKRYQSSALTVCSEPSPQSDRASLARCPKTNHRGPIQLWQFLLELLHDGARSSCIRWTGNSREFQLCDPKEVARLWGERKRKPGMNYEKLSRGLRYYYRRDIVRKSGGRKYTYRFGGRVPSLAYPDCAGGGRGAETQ
Procedure, shortened: as §1

ELF3 = biological target: T11, ELF3 (Homo sapiens, UniProt P78545 1-371); conditions: protein: recombinant; tags: N-terminal GST; dsDNA, one strand shown
T11 sequence: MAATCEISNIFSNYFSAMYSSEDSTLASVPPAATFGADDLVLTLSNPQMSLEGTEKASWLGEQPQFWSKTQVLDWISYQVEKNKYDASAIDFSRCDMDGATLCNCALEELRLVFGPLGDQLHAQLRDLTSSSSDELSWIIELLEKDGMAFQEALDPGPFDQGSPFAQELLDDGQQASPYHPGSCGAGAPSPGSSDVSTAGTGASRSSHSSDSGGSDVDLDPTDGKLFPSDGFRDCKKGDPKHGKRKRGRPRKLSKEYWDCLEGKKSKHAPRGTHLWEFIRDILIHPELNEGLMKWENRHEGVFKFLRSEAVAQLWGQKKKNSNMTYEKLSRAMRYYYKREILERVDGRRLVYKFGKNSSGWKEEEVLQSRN
Procedure, shortened: as §1

CRX = CRX (Homo sapiens, UniProt O43186 1-299); conditions: protein: recombinant; tags: N-terminal GST; dsDNA, one strand shown
Procedure, shortened: as §1

ETV1 = ETV1 (Homo sapiens, UniProt P50549 1-477); conditions: protein: recombinant; tags: N-terminal GST; dsDNA, one strand shown
Procedure, shortened: as §1

Sequence of ELF1 (P32519 whole entry): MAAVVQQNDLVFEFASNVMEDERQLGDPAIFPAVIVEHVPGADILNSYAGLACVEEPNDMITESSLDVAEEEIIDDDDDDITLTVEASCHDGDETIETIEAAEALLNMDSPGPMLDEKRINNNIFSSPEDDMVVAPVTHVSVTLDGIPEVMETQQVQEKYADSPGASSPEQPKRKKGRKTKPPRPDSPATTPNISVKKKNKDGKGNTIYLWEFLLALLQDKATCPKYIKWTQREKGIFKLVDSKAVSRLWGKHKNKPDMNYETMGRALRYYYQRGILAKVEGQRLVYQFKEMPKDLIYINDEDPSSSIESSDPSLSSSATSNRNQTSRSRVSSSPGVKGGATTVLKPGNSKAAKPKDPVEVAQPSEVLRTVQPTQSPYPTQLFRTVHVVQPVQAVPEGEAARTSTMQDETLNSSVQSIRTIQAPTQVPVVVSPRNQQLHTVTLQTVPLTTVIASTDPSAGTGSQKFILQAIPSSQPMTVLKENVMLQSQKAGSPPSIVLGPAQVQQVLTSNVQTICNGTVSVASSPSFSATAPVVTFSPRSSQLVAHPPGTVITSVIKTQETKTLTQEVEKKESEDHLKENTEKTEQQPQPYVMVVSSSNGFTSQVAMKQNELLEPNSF
Sequence of SPIB (Q01892 whole entry): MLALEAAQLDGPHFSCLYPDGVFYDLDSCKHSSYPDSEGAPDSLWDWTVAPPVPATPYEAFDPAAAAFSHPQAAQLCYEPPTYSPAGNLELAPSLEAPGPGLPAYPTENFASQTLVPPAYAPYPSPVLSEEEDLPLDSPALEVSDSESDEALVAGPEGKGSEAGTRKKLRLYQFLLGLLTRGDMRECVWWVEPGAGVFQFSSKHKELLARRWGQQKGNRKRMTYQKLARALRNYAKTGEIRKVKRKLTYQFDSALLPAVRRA
Sequence of ETV5 (P41161 whole entry): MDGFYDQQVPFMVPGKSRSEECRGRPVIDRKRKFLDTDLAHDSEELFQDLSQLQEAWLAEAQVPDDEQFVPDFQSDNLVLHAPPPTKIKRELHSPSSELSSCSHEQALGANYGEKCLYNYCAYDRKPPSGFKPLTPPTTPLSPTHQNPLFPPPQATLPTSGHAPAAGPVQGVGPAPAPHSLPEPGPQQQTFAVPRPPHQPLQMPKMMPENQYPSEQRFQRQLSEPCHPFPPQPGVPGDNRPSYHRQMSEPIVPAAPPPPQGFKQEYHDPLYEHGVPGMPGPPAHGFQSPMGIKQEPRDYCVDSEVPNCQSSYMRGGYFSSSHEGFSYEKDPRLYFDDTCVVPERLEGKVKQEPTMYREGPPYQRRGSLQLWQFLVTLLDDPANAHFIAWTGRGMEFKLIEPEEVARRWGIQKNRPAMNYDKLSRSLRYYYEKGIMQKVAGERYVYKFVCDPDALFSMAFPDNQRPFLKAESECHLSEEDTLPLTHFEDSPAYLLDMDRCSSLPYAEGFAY
Sequence of ELF4 (Q99607 whole entry): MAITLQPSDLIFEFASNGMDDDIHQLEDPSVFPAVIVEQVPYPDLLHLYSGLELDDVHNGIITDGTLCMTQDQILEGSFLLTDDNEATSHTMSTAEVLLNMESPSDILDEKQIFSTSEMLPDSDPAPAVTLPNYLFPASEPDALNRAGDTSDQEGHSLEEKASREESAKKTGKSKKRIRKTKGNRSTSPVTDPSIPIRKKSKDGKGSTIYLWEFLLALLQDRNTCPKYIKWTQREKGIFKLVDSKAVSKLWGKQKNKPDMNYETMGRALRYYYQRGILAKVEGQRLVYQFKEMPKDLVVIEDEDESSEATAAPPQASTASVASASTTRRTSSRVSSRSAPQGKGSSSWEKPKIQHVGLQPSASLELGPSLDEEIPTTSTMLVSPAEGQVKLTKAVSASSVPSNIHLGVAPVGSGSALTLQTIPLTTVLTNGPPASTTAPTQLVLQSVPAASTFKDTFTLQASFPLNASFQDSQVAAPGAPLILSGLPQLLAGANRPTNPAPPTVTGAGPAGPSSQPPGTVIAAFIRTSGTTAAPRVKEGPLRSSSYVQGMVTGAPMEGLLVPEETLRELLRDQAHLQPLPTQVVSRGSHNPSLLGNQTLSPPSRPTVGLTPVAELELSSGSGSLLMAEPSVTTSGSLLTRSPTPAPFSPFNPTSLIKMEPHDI
Sequence of HSF1 (Q00613 whole entry): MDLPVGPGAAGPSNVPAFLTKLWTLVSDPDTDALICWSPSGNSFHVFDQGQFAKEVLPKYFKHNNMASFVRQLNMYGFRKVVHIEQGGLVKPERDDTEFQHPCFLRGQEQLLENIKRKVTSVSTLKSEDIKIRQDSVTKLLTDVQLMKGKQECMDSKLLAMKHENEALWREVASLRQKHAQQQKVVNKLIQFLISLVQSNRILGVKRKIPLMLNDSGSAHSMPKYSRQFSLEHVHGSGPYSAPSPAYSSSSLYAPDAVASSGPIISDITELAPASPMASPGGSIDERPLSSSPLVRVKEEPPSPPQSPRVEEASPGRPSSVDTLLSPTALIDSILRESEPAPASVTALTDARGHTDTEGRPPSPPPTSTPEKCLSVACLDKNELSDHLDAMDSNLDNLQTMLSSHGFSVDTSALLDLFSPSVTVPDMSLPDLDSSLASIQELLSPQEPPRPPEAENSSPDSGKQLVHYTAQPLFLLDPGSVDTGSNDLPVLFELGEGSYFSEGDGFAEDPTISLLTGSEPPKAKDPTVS
Sequence of CRX (O43186 whole entry): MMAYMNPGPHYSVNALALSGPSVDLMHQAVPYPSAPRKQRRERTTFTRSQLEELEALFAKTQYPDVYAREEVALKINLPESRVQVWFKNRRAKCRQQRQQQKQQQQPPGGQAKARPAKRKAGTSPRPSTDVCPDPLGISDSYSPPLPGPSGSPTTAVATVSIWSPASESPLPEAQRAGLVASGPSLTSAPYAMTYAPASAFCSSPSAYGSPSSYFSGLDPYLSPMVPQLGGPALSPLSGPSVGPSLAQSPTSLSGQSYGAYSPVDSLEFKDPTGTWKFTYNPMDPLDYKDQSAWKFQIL
Sequence of ETV1 (P50549 whole entry): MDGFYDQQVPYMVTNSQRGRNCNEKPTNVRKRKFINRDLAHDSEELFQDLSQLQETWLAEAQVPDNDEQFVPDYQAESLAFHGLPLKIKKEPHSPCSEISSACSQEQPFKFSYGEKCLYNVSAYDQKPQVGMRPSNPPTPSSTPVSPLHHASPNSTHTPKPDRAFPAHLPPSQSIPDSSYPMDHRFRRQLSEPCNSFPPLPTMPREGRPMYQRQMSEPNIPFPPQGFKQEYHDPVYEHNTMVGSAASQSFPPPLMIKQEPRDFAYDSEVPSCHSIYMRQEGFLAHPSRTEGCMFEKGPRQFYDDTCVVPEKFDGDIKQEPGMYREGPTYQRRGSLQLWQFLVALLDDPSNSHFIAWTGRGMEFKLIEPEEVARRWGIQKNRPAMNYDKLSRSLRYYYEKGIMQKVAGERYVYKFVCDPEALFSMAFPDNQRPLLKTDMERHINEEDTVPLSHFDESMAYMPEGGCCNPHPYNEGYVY

Sequence: AACAAC
- binding signal (FLI1): 1.24 fold enrichment (6-mer frequency, TF over GST control)
- binding signal (ELK1): 1.31 fold enrichment (6-mer frequency, TF over GST control)
- binding signal (GABPA): 1.24 fold enrichment (6-mer frequency, TF over GST control)
- binding signal (ERG): 1.29 fold enrichment (6-mer frequency, TF over GST control)
- binding signal (ELF1): 1.3 fold enrichment (6-mer frequency, TF over GST control)
- binding signal (EHF): 1.29 fold enrichment (6-mer frequency, TF over GST control)
- binding signal (SPI1): 1.3 fold enrichment (6-mer frequency, TF over GST control)
- binding signal (SPIB): 1.23 fold enrichment (6-mer frequency, TF over GST control)
- binding signal (ELK3): 1.34 fold enrichment (6-mer frequency, TF over GST control)
- binding signal (FEV): 1.26 fold enrichment (6-mer frequency, TF over GST control)
- binding signal (ETV5): 1.24 fold enrichment (6-mer frequency, TF over GST control)
- binding signal (HSF1): 1.14 fold enrichment (6-mer frequency, TF over GST control)
- binding signal (SPIC): 1.2 fold enrichment (6-mer frequency, TF over GST control)
- binding signal (ELF4): 1.26 fold enrichment (6-mer frequency, TF over GST control)
- binding signal (ELK4): 1.27 fold enrichment (6-mer frequency, TF over GST control)
- binding signal (ETV2): 1.34 fold enrichment (6-mer frequency, TF over GST control)
- binding signal (ELF3): 1.31 fold enrichment (6-mer frequency, TF over GST control)
- binding signal (CRX): 1.04 fold enrichment (6-mer frequency, TF over GST control)
- binding signal (ETV1): 1.23 fold enrichment (6-mer frequency, TF over GST control)
